Here are results for five compounds from PubChem BioAssay.

Activity calls are given as the source filed them.

Assay [1] in a line: small molecules captured by biotinylated probe aFSTL3 – biochemical, small-molecule microarray, fluorescence 635/667, stem cell growth factor project, primary screen (AID 1064).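 Also: measures binding of the biotinylated anti-FSTL3 antibody to printed compounds.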 Particulars: higher = more signal.
Assay [2] in a line: binders from COS7 lysate, DM2A8 probe, primary screen, torsin A project, cell lysate, small-molecule microarray, fluorescence 635/667 (AID 1065). Particulars: higher = more signal, COS7 lysate expressing mutant human TOR1A.
A short description of assay [3]: small molecules captured by biotinylated probe aFGF2 – biochemical, small-molecule microarray, fluorescence 635/667, stem cell growth factor project, primary screen (AID 1067).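 Also: measures binding of biotinylated aFGF2 protein to printed compounds on slides; z-score merges feature fluorescence and signal-to-noise across triplicate slides.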 Particulars: higher = more signal.
A short description of assay [4]: small molecules captured by biotinylated probe aFGF10 – biochemical, small-molecule microarray, fluorescence 635/667, stem cell growth factor project, primary screen (AID 1071).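 Also: score merges 667 nm spot intensity and signal to noise from triplicate slides.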 Particulars: higher = more signal.
Assay [5] addresses Neurogenic locus notch homolog protein 2 (Homo sapiens) (UniProt Q04721). The assay is described as follows: small molecules binding Notch2 protein – biochemical, small-molecule microarray, 635 nm fluorescence, stem cell growth factors, primary screen (AID 1073). Particulars: higher = more signal.
In assay [6] the target is Pro-neuregulin-1, membrane-bound isoform (Homo sapiens) (UniProt Q02297). The assay is described as follows: small molecules binding neuregulin-1 protein – biochemical, small-molecule microarray, fluorescence 635/667, psychiatric disease protein project, primary screen (AID 1075).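 Also: score combines 667 nm spot fluorescence with signal to noise.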 Particulars: NRG1 binding, 635 nm fluorescence, higher = more signal.
Sequence of Pro-neuregulin-1, membrane-bound isoform (Homo sapiens) (Q02297 whole entry, looked up, the tested form may be a part, canonical isoform): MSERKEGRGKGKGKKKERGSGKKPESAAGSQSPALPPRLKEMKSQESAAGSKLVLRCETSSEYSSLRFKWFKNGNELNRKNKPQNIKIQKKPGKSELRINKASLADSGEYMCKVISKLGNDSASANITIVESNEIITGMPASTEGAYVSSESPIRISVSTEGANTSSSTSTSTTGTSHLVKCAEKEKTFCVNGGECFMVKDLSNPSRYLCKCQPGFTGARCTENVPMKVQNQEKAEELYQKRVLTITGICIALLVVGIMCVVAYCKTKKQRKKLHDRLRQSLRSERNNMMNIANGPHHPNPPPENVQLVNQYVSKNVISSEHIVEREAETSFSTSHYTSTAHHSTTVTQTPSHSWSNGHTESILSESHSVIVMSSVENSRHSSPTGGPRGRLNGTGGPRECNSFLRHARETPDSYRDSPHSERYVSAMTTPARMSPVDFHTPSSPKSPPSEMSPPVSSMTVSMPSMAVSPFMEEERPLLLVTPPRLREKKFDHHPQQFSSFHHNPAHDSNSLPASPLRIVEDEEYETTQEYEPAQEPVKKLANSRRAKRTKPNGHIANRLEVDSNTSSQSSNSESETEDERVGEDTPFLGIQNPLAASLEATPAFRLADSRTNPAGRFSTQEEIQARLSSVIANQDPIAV
Assay [7] deals with Neuregulin-1 EGF-like domain. The assay is described as follows: small molecules binding NRG1 EGF domain – biochemical, small-molecule microarray, 635 nm fluorescence, primary screen (AID 1081).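 Also: binding of the protein to compounds printed on small-molecule microarray slides.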 The note with it: higher = more signal.
The nature of assay [8]: FRG1 expression reporter modulators in myotubes – cell-based, C2C12 myotubes, firefly/Renilla luciferase, luminescence, FRG1 inhibition for FSHD, primary screen (AID 1084). Particulars: FRG1 promoter luciferase, higher = more signal, called active from +8 up or from −8 down.
The nature of assay [9]: small molecules captured by biotinylated probe aFST – biochemical, small-molecule microarray, fluorescence 635/667, stem cell growth factor project, primary screen (AID 1086).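 Also: score merges 667 nm fluorescence with signal-to-noise of each printed compound spot.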 The note with it: higher = more signal.
Assay [10] in a line: binders of probe aHhip on microarray, primary screen, stem cell growth factor project, biochemical, small-molecule microarray, fluorescence 635/667 (AID 1087).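 Also: score merges spot fluorescence at 667nm with spot signal to noise ratio.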 Particulars: higher = more signal.
The subject of assay [11] is PRMT1 (protein arginine N-methyltransferase 1). In words: small molecules binding arginine methyltransferase PRMT1 – biochemical, small-molecule microarray, 635 nm fluorescence, primary screen (AID 1088).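 Also: binding of Prmt1 protein to compounds spotted on small-molecule microarray slides.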 Particulars: higher = more signal.
Assay [12] in a line: growth effects on S. cerevisiae YJM789 – YJM789 clinical isolate, OD600, 24 h, basal, primary screen (AID 1089).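 Also: growth of clinical yeast isolate S. cerevisiae YJM 789 seeded 1000 cells per well; test concentration not given here.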 The note with it: higher = more signal, called active from +8 up or from −8 down.
Assay [13] in a line: S. pombe growth modifiers, basal conditions – strain 972, OD600, 24 h, no modulator, primary screen (AID 1090).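 Also: basal condition with compound alone and no growth modifier present; test concentration not given here.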 Particulars: S. pombe 972 growth, higher = more signal, called active from +8 up or from −8 down.
The nature of assay [14]: budding yeast growth modifiers under rapamycin – strain BY4716, OD600, 96 h, primary screen (AID 1091). Also: test concentration not given here. Particulars: S. cerevisiae BY4716 + rapamycin, higher = more signal, called active from +8 up or from −8 down.
Assay [15] deals with Torsin-1A-interacting protein 2 (Homo sapiens) (UniProt Q8NFQ8). The assay is described as follows: small molecules binding lysate-expressed LULL1 – cell lysate, human LULL1 lysate, 635/667 nm fluorescence, primary screen (AID 1092).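 Also: probe is lysate of COS7 cells overexpressing human LULL1; score merges per-feature 667 nm fluorescence with signal-to-noise.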 Particulars: small-molecule microarray, hLULL1 lysate binding, 635 nm fluorescence; higher = more signal.
Sequence of Torsin-1A-interacting protein 2 (Homo sapiens) (Q8NFQ8 whole entry, looked up): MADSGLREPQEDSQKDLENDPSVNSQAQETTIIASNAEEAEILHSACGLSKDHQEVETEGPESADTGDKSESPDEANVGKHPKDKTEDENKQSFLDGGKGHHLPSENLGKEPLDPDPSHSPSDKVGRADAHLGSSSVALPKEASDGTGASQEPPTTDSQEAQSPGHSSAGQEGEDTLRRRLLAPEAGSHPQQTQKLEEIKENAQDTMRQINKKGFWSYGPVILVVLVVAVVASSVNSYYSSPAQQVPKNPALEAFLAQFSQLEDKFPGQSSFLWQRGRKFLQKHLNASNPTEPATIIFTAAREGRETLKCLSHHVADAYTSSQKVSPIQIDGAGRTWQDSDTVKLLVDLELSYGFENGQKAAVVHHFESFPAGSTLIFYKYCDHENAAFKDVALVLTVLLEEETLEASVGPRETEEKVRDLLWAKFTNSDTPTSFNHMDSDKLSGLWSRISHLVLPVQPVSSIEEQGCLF
The nature of assay [16]: optical density change of DRC41 E. coli – strain DRC41, OD650, 24 h, E. coli filamentation project, primary screen (AID 1093).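 Also: MC1000 strain lacking acrAB efflux and sulA so SOS filamentation is blocked; test concentration not given here.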 The note with it: E. coli DRC41 growth, higher = more signal, called active from +8 up or from −8 down.
A short description of assay [17]: probe aLefty2 binding to arrayed compounds – biochemical, biotinylated probe, 635/667 nm fluorescence, primary screen (AID 1094).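 Also: score merges spot fluorescence near 667 nm with spot signal-to-noise ratio.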 The note with it: small-molecule microarray, higher = more signal.
The subject of assay [18] is Noggin (protein binding on small-molecule microarray). The assay is described as follows: small molecules binding Noggin protein – biochemical, 635/667 nm fluorescence, primary screen (AID 1095).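 Also: score merges 667 nm feature fluorescence with signal to noise over triplicate slides.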 Particulars: 635 nm fluorescence, higher = more signal.
Assay [19] addresses Neurogenic locus notch homolog protein 3 (Homo sapiens) (UniProt Q9UM47). In words: small molecules binding NOTCH3 protein – biochemical, 635/667 nm fluorescence, primary screen (AID 1096). The note with it: small-molecule microarray, 635 nm fluorescence, higher = more signal.
Assay [20] can be described thus: probe aEGFR binding to arrayed compounds – biochemical, biotinylated probe, 635/667 nm fluorescence, primary screen (AID 1097).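 Also: probe is a biotinylated anti-EGFR antibody binding compounds printed on slides; score combines fluorescence near 667 nm and signal to noise of each spot.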 The note with it: small-molecule microarray, higher = more signal.

Sequence of Neurogenic locus notch homolog protein 3 (Homo sapiens) (Q9UM47 whole entry, looked up): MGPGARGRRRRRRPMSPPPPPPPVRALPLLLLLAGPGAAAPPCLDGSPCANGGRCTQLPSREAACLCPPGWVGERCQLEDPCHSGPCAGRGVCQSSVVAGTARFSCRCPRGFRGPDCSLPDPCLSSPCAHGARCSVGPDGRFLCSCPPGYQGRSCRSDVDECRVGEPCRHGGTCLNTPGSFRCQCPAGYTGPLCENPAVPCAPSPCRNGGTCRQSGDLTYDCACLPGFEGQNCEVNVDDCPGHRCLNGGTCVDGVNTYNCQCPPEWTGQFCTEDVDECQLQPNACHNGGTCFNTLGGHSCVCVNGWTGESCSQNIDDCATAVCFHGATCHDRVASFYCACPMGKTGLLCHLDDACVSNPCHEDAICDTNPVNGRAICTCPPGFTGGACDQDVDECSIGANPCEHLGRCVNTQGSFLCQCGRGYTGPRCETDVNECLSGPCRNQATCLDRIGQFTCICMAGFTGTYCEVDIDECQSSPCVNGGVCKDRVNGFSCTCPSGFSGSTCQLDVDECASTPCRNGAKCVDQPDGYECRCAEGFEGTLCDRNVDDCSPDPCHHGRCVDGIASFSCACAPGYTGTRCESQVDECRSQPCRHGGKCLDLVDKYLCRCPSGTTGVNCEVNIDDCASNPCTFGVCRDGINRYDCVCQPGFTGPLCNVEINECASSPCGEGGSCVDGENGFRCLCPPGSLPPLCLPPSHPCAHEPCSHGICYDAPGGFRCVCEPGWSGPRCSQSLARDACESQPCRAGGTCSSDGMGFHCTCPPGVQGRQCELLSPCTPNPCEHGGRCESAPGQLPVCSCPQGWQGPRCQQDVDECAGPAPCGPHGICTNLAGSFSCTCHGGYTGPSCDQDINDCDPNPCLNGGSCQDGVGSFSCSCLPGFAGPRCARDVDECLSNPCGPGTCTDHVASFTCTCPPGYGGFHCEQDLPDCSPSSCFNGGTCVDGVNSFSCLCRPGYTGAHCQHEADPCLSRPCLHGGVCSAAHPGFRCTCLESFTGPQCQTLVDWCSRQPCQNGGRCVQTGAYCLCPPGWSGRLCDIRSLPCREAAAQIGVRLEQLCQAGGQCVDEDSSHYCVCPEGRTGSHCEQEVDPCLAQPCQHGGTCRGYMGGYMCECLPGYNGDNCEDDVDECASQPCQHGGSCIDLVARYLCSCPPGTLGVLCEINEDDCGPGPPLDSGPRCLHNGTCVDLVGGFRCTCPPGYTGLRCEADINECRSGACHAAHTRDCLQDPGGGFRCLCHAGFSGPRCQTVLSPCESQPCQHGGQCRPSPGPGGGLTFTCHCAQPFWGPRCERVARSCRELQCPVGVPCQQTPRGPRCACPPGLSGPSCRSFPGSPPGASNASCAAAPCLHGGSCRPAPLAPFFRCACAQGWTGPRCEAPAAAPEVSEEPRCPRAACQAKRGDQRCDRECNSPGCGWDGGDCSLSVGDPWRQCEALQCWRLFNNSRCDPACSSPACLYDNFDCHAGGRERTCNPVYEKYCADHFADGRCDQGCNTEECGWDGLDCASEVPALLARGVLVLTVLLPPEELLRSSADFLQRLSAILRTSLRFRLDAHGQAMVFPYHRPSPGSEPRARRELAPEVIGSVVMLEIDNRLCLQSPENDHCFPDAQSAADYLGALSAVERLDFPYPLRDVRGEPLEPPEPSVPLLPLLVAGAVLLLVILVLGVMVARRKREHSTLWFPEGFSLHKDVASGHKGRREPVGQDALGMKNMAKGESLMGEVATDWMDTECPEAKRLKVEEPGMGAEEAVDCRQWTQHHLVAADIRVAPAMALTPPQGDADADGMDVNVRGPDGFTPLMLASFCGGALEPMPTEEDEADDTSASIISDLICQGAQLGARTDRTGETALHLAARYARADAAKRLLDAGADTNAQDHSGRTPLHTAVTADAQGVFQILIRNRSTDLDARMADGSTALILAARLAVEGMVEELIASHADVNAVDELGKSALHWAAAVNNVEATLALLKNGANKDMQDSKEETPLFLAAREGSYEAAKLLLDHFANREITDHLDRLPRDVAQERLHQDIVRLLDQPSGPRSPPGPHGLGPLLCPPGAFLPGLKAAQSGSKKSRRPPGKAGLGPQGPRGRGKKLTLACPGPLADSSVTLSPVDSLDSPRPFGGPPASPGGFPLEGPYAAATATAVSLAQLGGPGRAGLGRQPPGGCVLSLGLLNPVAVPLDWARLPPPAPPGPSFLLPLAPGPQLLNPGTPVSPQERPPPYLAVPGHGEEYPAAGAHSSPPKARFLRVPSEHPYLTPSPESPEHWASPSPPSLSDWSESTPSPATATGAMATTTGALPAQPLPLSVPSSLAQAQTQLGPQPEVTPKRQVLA

With `O=C1OCC=C[C@H]2OC34C=CCN(Cn5nnc6ccccc65)C(=O)[C@H]3N(CCCCCCO)C(=O)[C@@H]4[C@@H]12` (stereo not given in full), the composite z-score was 0.492 in assay [1]; -0.334 in [2]; -0.163 in assay [3]; -0.54 in assay [4]; -0.522 in assay [5]; 1.91 in [6]. Besides, the composite z-score was 1.52 in [7]; -0.116 in assay [9]; -0.201 in [10]; -0.184 in assay [11]; 1.29 in assay [15]; -0.0356 in assay [17]. For the same compound, the composite z-score in assay [18] is -1.04; in assay [19], -0.0986; in assay [20], -0.195. The z-score is 0.215 (inactive) in assay [8]; -1.47 (inactive) in [12]; -1.19 (inactive) in assay [13]; -0.66 (inactive) in assay [14]; -0.218 (inactive) in assay [16].
In the case of `C=CCNC(=O)[C@@H]1[C@H]2C(=O)O[C@H](c3ccccc3)[C@H](c3ccccc3)N2[C@H](c2ccccc2OCCO)[C@@]12C(=O)N(C(=O)OCCOC)c1ccc(C#CC3=CCCCC3)cc12`, the composite z-score is -0.0809 in assay [1]; 0.683 in [2]; 0.0496 in assay [3]; 0.586 in [4]; -0.0189 in assay [5]; 0.457 in [6]. Besides, the composite z-score is 1.2 in assay [7]; 0.206 in assay [9]; -0.178 in assay [10]; 1.54 in [11]; 2.31 in assay [15]; -0.205 in assay [17]. Also, the composite z-score in assay [18] was 1.34; in assay [19] it was 1.15; in assay [20], -0.0435. Also, the z-score in [8] is -1.11 (inactive); in [12] it was 0.363 (inactive); in [13] it was -0.0834 (inactive); in assay [14] it was 3.14 (inactive); in assay [16] it was 0.906 (inactive).
On to `COc1ccccc1CN1C(=O)c2ccccc2[C@@H](C(=O)NC(C)C)[C@@H]1c1ccc(CO)cc1`, for which the composite z-score was -0.0001 in assay [1]; -0.487 in assay [2]; 0.0451 in assay [3]; 0.761 in assay [4]; 1.53 in [5]; 1.13 in assay [6]. The composite z-score in assay [7] is 1.31; in assay [9] it was 0.676; in [10], 0.281; in assay [11], 1.51; in assay [15], 2.36; in assay [17], 0.12. The composite z-score is 0.885 in assay [18], 1.09 in [19] and 0.14 in assay [20]. The z-score in [8] is -1.41 (inactive); in assay [12], -0.309 (inactive); in assay [13], -0.0831 (inactive); in assay [14], -0.352 (inactive); in assay [16], 1.02 (inactive).
Consider `CCOC(=O)C[C@H]1[C@H](OC(=O)Cc2ccc3c(c2)OCO3)[C@@H](NC(=O)C2CCCCC2)c2cc(OCCCO)ccc2N1C(=O)c1ccc2ccccc2n1`, for which the composite z-score was 0.695 in [1]; 0.246 in [2]; -0.003 in [3]; 0.234 in [4]; 0.904 in [5]; 0.196 in assay [6]. In addition, the composite z-score in assay [7] is 0.519; in [9] it was 0.857; in [10], -0.335; in [11] it was 0.688; in [15] it was 1.34; in assay [17], -0.0798. Also, the composite z-score is 1.98 in assay [18], 1.09 in assay [19] and 0.0428 in assay [20]. Besides, the z-score is -2.88 (inactive) in assay [8]; 0.327 (inactive) in assay [12]; -1.46 (inactive) in assay [13]; -0.591 (inactive) in [14]; 0.848 (inactive) in assay [16].
For `C=C[C@@H](COC(C)=O)NS(=O)(=O)c1ccc(Br)cc1`, the composite z-score was -0.35 in assay [1]; 0.242 in [2]; -0.0296 in assay [3]; 0.135 in assay [4]; 0.414 in assay [5]; 0.0227 in assay [6]. Also, the composite z-score in assay [7] was 0.564; in assay [9], 0.111; in [10] it was -0.0672; in [11], 0.317; in [15] it was 0.399; in [17] it was -0.176. Further, the composite z-score in assay [18] was 0.516; in assay [19] it was 0.269; in assay [20], -0.157. Besides, the z-score in assay [8] was 1.39 (inactive); in assay [12], -0.952 (inactive); in [13], -15.7 (active); in assay [14] it was -1.36 (inactive); in assay [16], -0.819 (inactive).
